The source made the active and inactive calls.

Assay [1] deals with Human papillomavirus type 1a protein E7 (residues 44-93). Put plainly: HPV1a E7 fragment binders on microarrays, primary screen, biochemical, small-molecule microarray, residues 44-93, 635 nm fluorescence (AID 1108).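 Also: E7 fragment applied at 1 µg/mL in TBST for 1 h at 4 C; score combines spot fluorescence with its signal to noise ratio.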 As to conditions: small-molecule microarray binding, fluorescence 635 nm; higher = more signal.
Assay [2] is described as follows: modulators of HCV replicon luciferase signal, primary screen, HCV replication inhibitor project, Huh7 cells, luciferase reporter (AID 1109).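 Also: huh7 hepatoma cells harbouring a luciferase neomycin HCV replicon reporter; luciferase luminescence as measure of HCV replicon replication; test concentration not given here.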 As to conditions: 48 h, higher = more signal. Background: Replicon systems follow genome replication, usually without infectious particles.
For assay [3], the target named is Left-right determination factor 2 (Homo sapiens) (UniProt O00292). Put plainly: LEFTY2 binders on small-molecule microarrays, primary screen, biochemical, small-molecule microarray, 635 nm fluorescence scan (AID 1110). Particulars: LEFTY2 binding, higher = more signal.
Assay [4] deals with Calmodulin-1 (Homo sapiens) (UniProt P0DP23). Description: CALM1 binders on microarrays, EGTA buffer, profiling panel, biochemical, small-molecule microarray, Cy5-labelled CALM1 (AID 1111).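 Also: labelled calmodulin applied in Tris saline Tween buffer holding calcium plus EGTA and DTT.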 As to conditions: Cy5-CALM1 binding fluorescence, higher = more signal.
For assay [5] the target is unchanged. Put plainly: calcium-bound CALM1 binders on microarrays, profiling panel, artefact control for SMM control-protein annotation, biochemical, small-molecule microarray, Cy5-labelled CALM1, plus calcium (AID 1112).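 Also: score merges spot fluorescence with signal to noise from triplicate slides.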 Particulars: Cy5-CALM1 binding fluorescence, higher = more signal.
Assay [6] in a line: small-molecule microarray binders of probe aWnt5a, primary screen, biochemical, biotinylated probe, 635/667 nm fluorescence (AID 1113).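 Also: score merges 667 nm fluorescence intensity with signal-to-noise per printed feature.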 As to conditions: higher = more signal.
The nature of assay [7]: small-molecule microarray binders of probe aShh, primary screen, biochemical, biotinylated probe, 635/667 nm fluorescence (AID 1114).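 Also: probe is biotin-labelled aShh protein from a stem cell growth factor screen; measures binding of labelled protein to compounds printed on the slide; score merges feature fluorescence at 667 nm with signal-to-noise.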 Particulars: higher = more signal.
The nature of assay [8]: small-molecule microarray binders of probe aNog, primary screen, biochemical, biotinylated probe, 635/667 nm fluorescence (AID 1115).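 Also: probe is biotinylated aNog protein used at 0.15 µg/mL for 1 h at 4 C; z-score combines 667 nm fluorescence of each spot with its signal to noise.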 As to conditions: higher = more signal.
The target in assay [9] is Torsin-1A-interacting protein 1 (Homo sapiens) (UniProt Q5JTV8). Description: LAP1 binders from COS7 cell lysate, primary screen, small-molecule microarray, 635/667 nm fluorescence (AID 1116). As to conditions: COS7-hLAP1 lysate binding, 635 nm fluorescence, higher = more signal.
For assay [10], the target named is Alpha-bungarotoxin (Bungarus multicinctus) (UniProt P60615). Put plainly: alpha-bungarotoxin binders on microarray, profiling panel, artefact control for SMM control protein annotation, biochemical, small-molecule microarray, Alexa647 label, 635/667 nm fluorescence (AID 1117). Particulars: alpha-BTX-A647 binding fluorescence, higher = more signal.
A further assay has as its target Albumin (Bos taurus) (UniProt P02769). Description: bovine serum albumin binders on microarray, profiling panel, artefact control for SMM control protein annotation, biochemical, small-molecule microarray, Alexa647 label, 635/667 nm fluorescence (AID 1118).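 Also: score merges 667 nm emission intensity and signal-to-noise per printed compound spot.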 Particulars: BSA-A647 binding, fluorescence 635 nm, higher = more signal.
A short description of assay [11]: small-molecule microarray binders of probe aXIP, primary screen, biochemical, NeuroSMM set, 635/667 nm fluorescence (AID 1119).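 Also: probe is the protein aXip251-270 applied at 1 µg/mL to compound-printed slides; binding of probe to printed compounds measured as 667 nm fluorescence plus signal to noise.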 Particulars: higher = more signal, called active from +8 up or from −8 down.
Assay [12] can be described thus: small-molecule binders of probe aNOTCH3, primary screen, biochemical, small-molecule microarray, 635/667 nm fluorescence (AID 1120).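 Also: probe is a biotin-tagged antibody raised against NOTCH3 rather than NOTCH3 protein; score merges spot fluorescence near 667 nm with spot signal to noise.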 As to conditions: higher = more signal.
Assay [13] is described as follows: small-molecule binders of probe aNOTCH2, primary screen, biochemical, small-molecule microarray, 635/667 nm fluorescence (AID 1121).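 Also: score merges feature fluorescence read at 667 nm with its signal to noise.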 As to conditions: higher = more signal.
Assay [14] deals with Carbonic anhydrase 2 (Homo sapiens) (UniProt P00918). Description: CAII small-molecule binders, profiling panel, biochemical, small-molecule microarray, Alexa647-labelled CAII (AID 1122). As to conditions: CAII-A647 binding fluorescence, higher = more signal.
Assay [15] can be described thus: COS7 lysate on small-molecule microarray, probe aHis, 635 nm (AID 1123).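 Also: z-score combines 667nm fluorescence intensity with signal-to-noise per printed compound spot.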 As to conditions: COS7 cell lysate, fluorescence, higher = more signal.
The nature of assay [16]: compound binding in COS7 lysate, probe aLAP1, primary screen, cell lysate, small-molecule microarray (AID 1124).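 Also: lysate comes from COS7 cells expressing LAP1 and is applied at 0.3 µg/mL; score merges spot fluorescence near 667 nm with signal-to-noise over triplicate slides.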 As to conditions: probe aLAP1, fluorescence, higher = more signal.
The next assay relates to Sam68 (KHDRBS1). Description: Sam68 small-molecule binders, primary screen, biochemical, small-molecule microarray, 635 nm fluorescence (AID 1125).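 Also: score merges 667 nm channel intensity with signal to noise over triplicate slides.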 As to conditions: small-molecule microarray binding, higher = more signal.
Assay [17] concerns Chordin-like protein 2 (CHRDL2). Description: CHRDL2 small-molecule binders, primary screen, biochemical, small-molecule microarray, 635 nm fluorescence (AID 1126).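 Also: printed compound slides probed with Chrdl2 protein at 4 µg/mL for 1 h at 4 C; score merges 667 nm emission intensity with signal to noise over three replicate slides.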 Particulars: small-molecule microarray binding, fluorescence 635 nm; higher = more signal.
Assay [18] has as its target Concanavalin-A (Canavalia ensiformis) (UniProt P02866). Put plainly: ConA small-molecule binders, primary screen, artefact control for SMM control protein annotation, biochemical, small-molecule microarray, Alexa647 label, 635 nm (AID 1127).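 Also: z combines 667 nm emission intensity with signal-to-noise across three replicate slides.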 As to conditions: ConA-A647 binding fluorescence, higher = more signal.

Chain of Torsin-1A-interacting protein 1 (Homo sapiens) (Q5JTV8 whole entry, looked up): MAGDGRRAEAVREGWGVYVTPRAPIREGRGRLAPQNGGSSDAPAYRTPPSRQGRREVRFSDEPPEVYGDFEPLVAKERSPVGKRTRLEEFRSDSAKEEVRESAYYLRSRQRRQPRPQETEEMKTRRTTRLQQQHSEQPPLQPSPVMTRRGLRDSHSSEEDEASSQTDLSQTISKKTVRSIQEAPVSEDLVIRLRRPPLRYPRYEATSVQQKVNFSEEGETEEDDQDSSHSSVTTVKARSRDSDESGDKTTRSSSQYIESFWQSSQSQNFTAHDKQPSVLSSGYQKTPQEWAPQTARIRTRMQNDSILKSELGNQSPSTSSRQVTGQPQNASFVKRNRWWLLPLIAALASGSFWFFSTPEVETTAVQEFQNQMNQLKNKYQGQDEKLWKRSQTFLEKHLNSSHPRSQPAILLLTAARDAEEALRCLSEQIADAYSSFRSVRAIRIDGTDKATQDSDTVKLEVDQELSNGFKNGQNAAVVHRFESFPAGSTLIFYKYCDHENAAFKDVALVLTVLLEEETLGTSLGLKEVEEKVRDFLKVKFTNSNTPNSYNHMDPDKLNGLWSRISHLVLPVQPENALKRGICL
Chain of Albumin (Bos taurus) (P02769 whole entry, looked up): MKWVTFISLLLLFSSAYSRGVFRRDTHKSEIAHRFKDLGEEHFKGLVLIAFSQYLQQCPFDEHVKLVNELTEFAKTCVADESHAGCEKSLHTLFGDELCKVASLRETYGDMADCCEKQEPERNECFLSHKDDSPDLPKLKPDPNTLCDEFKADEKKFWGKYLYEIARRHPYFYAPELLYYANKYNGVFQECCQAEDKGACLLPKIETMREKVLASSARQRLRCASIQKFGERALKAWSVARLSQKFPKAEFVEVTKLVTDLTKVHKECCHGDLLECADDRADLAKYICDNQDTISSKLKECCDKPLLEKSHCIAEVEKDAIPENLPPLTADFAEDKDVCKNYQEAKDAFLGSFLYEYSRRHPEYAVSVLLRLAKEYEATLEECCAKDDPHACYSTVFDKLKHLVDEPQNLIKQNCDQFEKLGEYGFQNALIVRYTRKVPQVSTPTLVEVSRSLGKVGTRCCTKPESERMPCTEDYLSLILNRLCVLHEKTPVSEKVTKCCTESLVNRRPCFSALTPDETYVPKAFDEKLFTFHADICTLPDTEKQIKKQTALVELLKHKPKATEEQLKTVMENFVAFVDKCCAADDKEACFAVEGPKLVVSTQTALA
Chain of Alpha-bungarotoxin (Bungarus multicinctus) (P60615 whole entry, looked up): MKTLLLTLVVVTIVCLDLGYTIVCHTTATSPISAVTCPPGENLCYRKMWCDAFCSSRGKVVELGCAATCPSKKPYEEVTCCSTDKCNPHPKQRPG
Chain of Left-right determination factor 2 (Homo sapiens) (O00292 whole entry, looked up): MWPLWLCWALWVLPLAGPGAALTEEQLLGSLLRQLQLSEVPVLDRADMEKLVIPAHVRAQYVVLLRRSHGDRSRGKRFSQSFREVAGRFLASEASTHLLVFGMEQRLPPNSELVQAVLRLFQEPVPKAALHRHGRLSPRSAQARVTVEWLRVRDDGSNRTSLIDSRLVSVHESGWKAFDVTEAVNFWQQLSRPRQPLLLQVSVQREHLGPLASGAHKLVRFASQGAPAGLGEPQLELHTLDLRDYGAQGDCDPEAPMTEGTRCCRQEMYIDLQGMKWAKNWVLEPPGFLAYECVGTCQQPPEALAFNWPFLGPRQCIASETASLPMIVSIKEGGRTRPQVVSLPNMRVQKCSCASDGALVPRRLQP
Chain of Concanavalin-A (Canavalia ensiformis) (P02866 whole entry, looked up): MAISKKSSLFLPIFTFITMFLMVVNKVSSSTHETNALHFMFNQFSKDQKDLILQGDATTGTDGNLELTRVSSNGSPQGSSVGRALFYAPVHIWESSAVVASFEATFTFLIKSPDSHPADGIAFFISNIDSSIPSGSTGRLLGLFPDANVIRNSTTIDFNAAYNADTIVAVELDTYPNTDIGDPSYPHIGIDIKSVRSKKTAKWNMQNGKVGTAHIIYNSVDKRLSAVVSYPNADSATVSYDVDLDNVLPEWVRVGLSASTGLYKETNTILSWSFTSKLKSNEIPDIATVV

In the case of `C=C(COC)C(=O)CC[C@H](OC(=O)c1ccccc1-c1ccccc1C(=O)O)c1ccc(OCCO)cc1`, the composite z-score in assay [1] was 0.701; in assay [3] it was 0.419; in assay [4], 0.0421; in [5], -0.774; in assay [6], -0.148; in assay [7], 0.351. Moreover, the composite z-score in assay [8] was 0.229; in [9], 3.05; in [10], 1.16; in the assay with Albumin (Bos taurus), 0.369; in assay [12], 0.0628; in assay [13], -0.117. In addition, the composite z-score in [14] stood at 0.425; in assay [15], 0.276; in [16], 1.12; in the assay with Sam68 (KHDRBS1), 1.09; in assay [17], 0.498; in [18] it was 0.527. Also, the z-score in [2] is -1.06. For the same compound, the composite Z-score in assay [11] is 0.161 (inactive).
In the case of `CN1C(=O)C2C=CC(C(O)c3cccc4ccccc34)N(NC(=O)OC(C)(C)C)C2C1=O` (stereo not given), the composite z-score in assay [1] is 1.28; in [3], -0.22; in assay [4], 2.49; in assay [5], 1.43; in assay [6], -0.0512; in [7] it was -0.0813. The composite z-score in [8] was -0.125; in assay [9] it was 2.66; in assay [10], 1.19; with Albumin (Bos taurus) it was 1; in assay [12] it was 0.479; in assay [13], 0.385. The composite z-score in assay [14] is 0.752; in [15] it was 2.95; in [16], 1.57; in the assay with Sam68 (KHDRBS1), 1.3; in assay [17], -0.705; in assay [18], 1.17. Moreover, the z-score in assay [2] is -0.602. For the same compound, the composite Z-score in [11] is 0.58 (inactive).
With `C[N+](C)(C)CCCCCCNC(=O)[C@@H]1C[C@@H]2C(=O)NCC(=O)N2[C@@H]1c1ccc(O)cc1`, the composite z-score in [1] was 1.33; in [3], 0.549; in assay [4] it was 0.334; in [5] it was -0.431; in assay [6], -0.124; in assay [7], -0.244. In addition, the composite z-score in assay [8] is -0.196; in [9], 1.03; in assay [10], 1.9; in the assay with Albumin (Bos taurus) it was -0.356; in [12], 0.0636; in [13], -0.174. Also, the composite z-score in assay [14] was 0.618; in assay [15] it was 1.69; in assay [16], 0.393; in the assay on Sam68 (KHDRBS1), 1.06; in [17], 1.3; in assay [18], 0.788. In assay [2], this compound gave a z-score of 1.33. In addition, the composite Z-score in assay [11] was 0.607 (inactive).
`CC(C)C[C@@H]1NC(=O)[C@@H]2C[C@H](C(=O)NCCCC[N+](C)(C)C)[C@H](c3cccc(OCCO)c3)N2C1=O`: the composite z-score is -0.832 in assay [1]; 1.01 in [3]; -0.863 in assay [4]; 0.348 in assay [5]; -0.0236 in assay [6]; 0.151 in [7]. Moreover, the composite z-score was -0.198 in [8]; 1.05 in assay [9]; 0.324 in assay [10]; -1.59 in the assay with Albumin (Bos taurus); 0.116 in assay [12]; -0.0999 in assay [13]. Also, the composite z-score in assay [14] turned out to be 0.479; in assay [15], 0.432; in assay [16] it was 0.255; in the assay with Sam68 (KHDRBS1), 0.82; in [17], 1.44; in assay [18] it was 0.496. Also, the z-score in [2] was -0.604. The composite Z-score in [11] was 0.0578 (inactive).
Turning to `C=C(COC)/C(=C/C[C@@H](OC(=O)c1ccncc1)c1cccc(OCCO)c1)c1cc(C(=O)OC)ccc1OC`, the composite z-score is 0.755 in assay [1]; 0.872 in assay [3]; -0.134 in [4]; -0.698 in assay [5]; 0.115 in [6]; 0.0048 in assay [7]. The composite z-score in assay [8] is -0.483; in [9], 0.567; in [10], 0.243; in the assay with Albumin (Bos taurus), -0.431; in [12], 0.0297; in assay [13], -0.147. Also, the composite z-score was 0.646 in assay [14]; -0.0596 in assay [15]; 0.996 in [16]; 1.24 in the assay with Sam68 (KHDRBS1); 0.699 in [17]; 0.206 in assay [18]. Moreover, in assay [2], the z-score is -4.4. Also, the composite Z-score in assay [11] is 0.135 (inactive).

The values are drawn from PubChem BioAssay.
